# Assay results reported in PubChem BioAssay AID686979 (National Center for Advancing Translational Sciences (NCATS), 2013).
# Out of some 420,000 compounds screened, about 50,000 (12%) were called active. Inconclusive results (about 26%) are left out. The call rests on the fitted dose curve; in most records, active means well fitted inhibition curve with a large enough effect; inconclusive means small, poorly fitted or top-dose-only effect; inactive means flat fitted curve, though single readings scatter. The full list was thinned out, with actives kept by preference.
# Assay: qHTS for Inhibitors of human tyrosyl-DNA phosphodiesterase 1 (TDP1): qHTS in cells in presence of CPT; further: nearly all actives have a fitted effect of over 55% in size
# Conditions: chicken DT40 Tdp1-/-;hTDP1 cells + 20 nM CPT, ATP luminescence, 48 h; series mostly up to 46.2 µM; activity change, negative = growth inhibition: at the top concentration
# Outline: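 Cell growth measured by CellTiter-Glo luminescence after a minimum 48 h, 37 C compound exposure with 20 nM CPT in Tdp1-knockout DT40 cells stably expressing hTDP1, seeded 400/well; qHTS titration format.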
# On the % scale 0 is the no-effect control and ±100 the full control effect; potency means the concentration at half of the fitted maximal effect.
SMILES,"activity change, negative = growth inhibition",Potency
c1ccc(-n2nnnc2NC2CCCCCC2)cc1,-24.8% (inactive),–
O=C(CSc1ccccc1)Nc1cc(Cl)ccc1Oc1ccccc1,-9.91% (inactive),–
c1ccc(C(=NNc2nc3ccccc3s2)c2ccccn2)cc1,–,0.164 µM (active)
COc1ccccc1-c1cc(C(F)(F)F)nc(S(=O)(=O)CCCC(=O)Nc2cc(C)ccc2O)n1,-25.6% (inactive),–
COC(=O)c1ccc(NCc2cc(O)ccc2O)cc1,–,4.61 µM (active)
CC(=O)Nc1ccc(NC(=O)CSc2nnc3c4cc(Br)ccc4n(C)c3n2)cc1,-12.3% (inactive),–
CCc1cc2c(cc3c(=O)n(CC(=O)NCCc4ccc(OC)c(OC)c4)ncn32)s1,-23.1% (inactive),–
CCCOc1ccc(C(=O)CCC(=O)OC(C)C(=O)Nc2ccc(NC(C)=O)cc2)cc1 (stereo unspecified),12.4% (inactive),–
Cc1c(Cl)cccc1NC(=S)NCc1ccc2c(c1)OCO2,-25.6% (inactive),–
COc1cccc(/C=N/Nc2ncc(C(F)(F)F)cc2Cl)c1O,–,4.61 µM (active)
Cc1ccc(C(CC(=O)O)Nc2nc(N3CCCCC3)nc(N3CCCCC3)n2)cc1 (stereo unspecified),-14.2% (inactive),–
Cc1cc(C)cc(NC(=O)NCc2ccccn2)c1,0.685% (inactive),–
O=C(NCc1ccco1)C1CCCN(S(=O)(=O)c2cccc3nonc23)C1 (stereo unspecified),-10.4% (inactive),–
COC(=O)C[C@H]1C=C[C@@H](NS(=O)(=O)c2ccc(C)cc2)[C@@H](CO)O1,13.9% (inactive),–
CCOc1ccccc1NC(=O)Cc1cccs1,-0.43% (inactive),–
CN(C)S(=O)(=O)c1cc(NC(=O)CN2C(=O)NC3(CCCc4ccccc43)C2=O)ccc1Cl (stereo unspecified),–,16.4 µM (active)
CC1(C(=O)Nc2cccc3cccnc23)CCN1C(=O)CCC1CCCC1 (stereo unspecified),–,16.4 µM (active)
O=c1c(Cl)c(NC2CC2)cnn1-c1ccccc1,-3.31% (inactive),–
COC(=O)c1sccc1NC(=S)Nc1ccc(C)cc1,9.55% (inactive),–
Cc1ccc(OC(=O)CCC(=O)Nc2ccc(Br)cc2)cc1,3.44% (inactive),–
CS(=O)(=O)c1cccc(-c2ccc3nncn3c2)c1,11.7% (inactive),–
O=C(CN1CCOCC1)N1CCCc2c1c(=O)oc1ccc(OCc3ccccc3)cc21,–,18.4 µM (active)

SMILES,"activity change, negative = growth inhibition",Potency
Cc1cc2c(cc1C)[n+](C)cn2CC(O)COCC1CC=CCC1 (stereo unspecified),–,8.2 µM (active)
CCNC(=S)Nc1ccc(OC(F)(F)F)cc1,-16% (inactive),–
Cc1ccc(-c2cc(N)n(Cc3cccc(Cl)c3)n2)cc1,-22.3% (inactive),–
CCCC[C@@H]1CN=C(N)N1CCc1cccc(F)c1,–,9.2 µM (active)
O=C(COc1ccc2c3c(c(=O)oc2c1)CCCC3)NCC(O)c1ccccc1 (stereo unspecified),–,20.6 µM (active)
O=C(NC1CCCCC1)C1c2ccccc2C(=O)N1Cc1ccco1 (stereo unspecified),1.87% (inactive),–
Cc1ccc(CSc2nnc(-c3cnccn3)n2C)cc1,3.5% (inactive),–
COc1ccc(C2=CC(c3ccccc3Cl)n3nc(-c4ccc(Cl)cc4)nc3N2)cc1 (stereo unspecified),-25.4% (inactive),–
O=C(NCCCN1CCN(C2CCCCC2)CC1)Nc1ccccc1C(F)(F)F,6.84% (inactive),–
CC(CNc1ccc([N+](=O)[O-])c2cccnc12)Nc1c([N+](=O)[O-])cc(C(F)(F)F)cc1[N+](=O)[O-] (stereo unspecified),-5.74% (inactive),–
COC(=O)N(C)C[C@@H]1OCc2cnnn2CCCC(=O)N([C@@H](C)CO)C[C@@H]1C,-3.67% (inactive),–
COc1cccc(NC(=O)Cn2c(=O)cc(C)c3c(C)nn(-c4cccc(F)c4)c32)c1,–,inactive
O=C(CSc1ccc(-c2ccccc2)nn1)NCC1CCCO1 (stereo unspecified),-6.35% (inactive),–
CCOc1ncccc1C(=O)Nc1ccc2c(c1)OCCO2,-27.3% (inactive),–
C/C(=N/N1CCN(Cc2cccc3ccccc23)CC1)c1cccnc1,-12.8% (inactive),–
Cc1ccsc1-c1cc(C(=O)O)c2c(ccc3ccccc32)n1,10.3% (inactive),–
CN(Cc1ccccc1)C(=O)COC(=O)c1ccccc1Nc1ccccc1,-0.608% (inactive),–
O=C(NC1CCCC1)C(=O)c1c[nH]c2ccccc12,-2.79% (inactive),–
COc1cccc(Cn2c(=O)c(-c3ccccc3)nc3cnc(OC)nc32)c1,11.2% (inactive),–
COc1ccnc(Oc2ccccc2)c1-c1ncn[nH]1,1.93% (inactive),–
CCCCCCCC1(C)NC(=O)N(CC(=O)Nc2cc(C)on2)C1=O (stereo unspecified),-1.42% (inactive),–
CCCCN(CCCC)CC(O)Cn1c2ccccc2c(=O)c2ccccc21 (stereo unspecified),-27% (inactive),–

SMILES,"activity change, negative = growth inhibition",Potency
CCOC(=O)CCCN1CC(O)=C(c2nc3ccccc3s2)C1=N,-18.1% (inactive),–
CSc1cccc(NC(=O)CN2C(=O)COc3ccc(S(=O)(=O)N4CCOCC4)cc32)c1,-17.9% (inactive),–
C/C(Cc1ccccc1)=N\NC(=O)CNC(=O)c1cccc(Br)c1,0.991% (inactive),–
CCc1ccccc1OCC(=O)Nc1nnc(C2CC2)s1,-20.6% (inactive),–
CCCc1ccc(C(O)c2ncc(-c3cccc(OC)c3)[nH]2)cc1 (stereo unspecified),–,16.4 µM (active)
O=C1[C@H]2[C@@H](c3ccc(C(F)(F)F)cc3)N[C@]3(CCCN(Cc4ccc(Br)cc4)C3=O)[C@H]2C(=O)N1Cc1ccccc1,-21.3% (inactive),–
CCN(CC)c1ccc(NC(=O)c2ccc(=O)[nH]c2)cc1S(=O)(=O)Nc1ccc(OC)cc1,–,29.1 µM (active)
CC(=O)Nc1ccc(NC(=O)CSc2ncnc3c2cnn3Cc2ccccc2)cc1,3.41% (inactive),–
O=C1N[C@H](Cc2ccccc2)C(=O)N[C@H]1Cc1cn(S(=O)(=O)c2ccccc2)c2ccccc12,–,13 µM (active)
COc1ccc(NC(=O)c2cccc(Cl)c2)c[n+]1[O-],-0.187% (inactive),–
CC(C)=CC1C(C(=O)O)C1(C)C (stereo unspecified),-2.77% (inactive),–
Cc1cc(-n2cnc(-c3cn(C)nc3C)n2)no1,13.5% (inactive),–
Nc1cc(=O)nc(SCc2ccccc2)n1Cc1ccco1,26.4% (inactive),–
CC(C)Oc1ccc(C(CC(=O)N2CCOCC2)C(C)C)cc1 (stereo unspecified),-3.05% (inactive),–
O=C(Nc1ccc(Cl)c(Cl)c1)N1CC=C(c2ccccc2)CC1,–,23.1 µM (active)
CCN(CC)S(=O)(=O)c1ccc(OC(C)C)c(N)c1,-24.6% (inactive),–
Cc1ccc(N2CC(C(=O)Nc3ccc(S(=O)(=O)N4CCCC4)cc3)CC2=O)cc1C (stereo unspecified),-24.4% (inactive),–
O=C(Nc1cc(C(F)(F)F)ccc1Cl)c1cc2nc(-c3ccc4c(c3)OCO4)cc(C(F)(F)F)n2n1,0.0565% (inactive),–
O=C(Nc1cc(S(=O)(=O)N2CCOCC2)ccc1OCC(F)(F)F)c1ccc(N2CCCC2=O)cc1,-16% (inactive),–
Cc1ccc(C(=O)N/N=C/c2cccc3ccccc23)cn1,14.6% (inactive),–
OC[C@@H]1CN(C2CCCC2)C[C@H](n2cnc3c(NC4CCC4)ncnc32)O1,-0.382% (inactive),–
O=C(CCN1C(=O)c2ccccc2C1=O)NCCCn1ccnc1,8.16% (inactive),–
